This passage reports AC50 and outcome results from PubChem BioAssay (EPA / NIEHS).

Active and inactive are the calls of the source. The calls were made as follows: active = hit-call score of the fitted dose curve at least 0.9, where 1 is the maximum; inactive = score below 0.9.

A short description of assay [1]: ATG_CRE_CIS: Attagene CIS-FACTORIAL HepG2 Assay for human cAMP Responsive Element (CRE) binding protein 3 (AID 2282926). The conditions noted are these: HepG2 CRE cis-reporter, Attagene multiplexed mRNA; actives raise or lower the signal. In short, it runs like this: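 Transfected HepG2 were treated for 24 hours, then RNA was extracted and reporter cDNA amplified with sequence-specific primers. Labelled fragments were separated by capillary electrophoresis, and the CRE signal was fitted bidirectionally with DMSO as baseline.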

The target in assay [2] is CCAAT/enhancer-binding protein beta (Homo sapiens) (UniProt P17676). Nature of the assay: ATG_C_EBP_CIS: Attagene CIS-FACTORIAL HepG2 Assay for human CCAAT/Enhancer Binding Protein (C/EBP) beta (AID 2282927). The conditions noted are these: HepG2 Attagene cis-factorial transcription factor reporter; actives raise or lower the signal. In short, it runs like this: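 Following a 24 h incubation with test chemical, transfected HepG2 cells yielded RNA whose reporter transcripts were quantified by RT-PCR and fluorescent capillary electrophoresis, with DMSO serving as baseline for bidirectional fitting.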
CCAAT/enhancer-binding protein beta (Homo sapiens), sequence (P17676 whole entry, looked up): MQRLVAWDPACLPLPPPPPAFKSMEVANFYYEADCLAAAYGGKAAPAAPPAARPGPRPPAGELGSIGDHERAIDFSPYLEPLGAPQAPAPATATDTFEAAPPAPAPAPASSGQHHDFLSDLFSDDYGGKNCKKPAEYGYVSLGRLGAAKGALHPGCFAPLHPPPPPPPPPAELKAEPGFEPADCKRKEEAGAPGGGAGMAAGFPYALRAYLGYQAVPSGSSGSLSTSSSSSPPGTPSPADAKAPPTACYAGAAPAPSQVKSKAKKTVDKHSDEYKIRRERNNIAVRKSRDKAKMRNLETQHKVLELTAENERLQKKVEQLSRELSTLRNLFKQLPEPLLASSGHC

Assay [3] is described as follows: ATG_CMV_CIS: Attagene CIS-FACTORIAL HepG2 Assay for human CMV (Internal Marker) (AID 2282928).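 Also: endpoint acts as a background internal control marker rather than a target.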 The conditions noted are these: HepG2 CMV promoter reporter, transcription factor profiling; actives raise or lower the signal. A digest of the protocol:
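After transient transfection of HepG2 with reporter transcription units driven by cis-regulatory promoters, cells receive test chemical for 24 h. Labeled reporter amplicons, digested with HpaI, are sized and quantified by capillary electrophoresis against DMSO.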

Assay [4] can be described thus: ATG_DR4_LXR_CIS: Attagene CIS-FACTORIAL HepG2 Assay for human Liver X Receptor (LXR), DR4 submotif (AID 2282929). The following applies: HepG2 Attagene DR4 cis-reporter, mRNA transcription; actives raise or lower the signal. A digest of the protocol: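 Measures endogenous transcription factor activity via a DR4-driven reporter transcript in human HepG2 cells. Compounds incubated 24 h; mRNA quantified by RT-PCR and capillary electrophoresis, analysed as gain or loss of signal versus DMSO.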

The nature of assay [5]: ATG_AP_1_CIS: Attagene CIS-FACTORIAL HepG2 Assay for human Activator Protein 1 (AP-1) (AID 2282931). The following applies: HepG2 Attagene cis-factorial AP-1 reporter mRNA; actives raise or lower the signal. A digest of the protocol: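 Bidirectional concentration-response fitting against DMSO controls. Underlying signal: reporter mRNA from cis-promoter constructs in transiently transfected HepG2, measured after 24 h by RT-PCR and capillary electrophoresis.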

Assay [6] in a line: ATG_AP_2_CIS: Attagene CIS-FACTORIAL HepG2 Assay for human Activator Protein 2 (AP-2) (AID 2282932). The conditions noted are these: HepG2 AP-2 cis-reporter, Attagene transcription factor profiling; actives raise or lower the signal. In short, it runs like this:
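HepG2 cells were transiently transfected with multiple cis-promoter reporter transcription units and dosed for 24 h. Reporter mRNA was measured by RT-PCR with capillary electrophoresis fluorescence; bidirectional fits relative to DMSO baseline.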

Assay [7] is described as follows: ATG_BRE_CIS: Attagene CIS-FACTORIAL HepG2 Assay for human Bone Morphogenetic Protein (BMP) Response Element (BRE) (AID 2282933). The conditions noted are these: HepG2 BMP response element reporter, Attagene transcription factor profiling; actives raise or lower the signal. A digest of the protocol:
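After a 24 h chemical treatment, transiently transfected HepG2 cells were lysed for RNA; reporter transcripts were quantified by fluorescent RT-PCR and capillary electrophoresis, normalised to DMSO.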

Assay [8] concerns the target Retinoic acid receptor alpha (Homo sapiens) (UniProt P10276). As to the kind of experiment: ATG_DR5_RAR_CIS: Attagene CIS-FACTORIAL HepG2 Assay for human Retinoic Acid Receptor Alpha (RARE), DR5 submotif (AID 2282934).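 As to AC50: reporter responds to endogenous RAR alpha beta and gamma in HepG2 not RARA alone.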 The following applies: HepG2 Attagene cis-factorial RARE DR5 reporter, mRNA; actives raise or lower the signal. A digest of the protocol: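 Endpoint fitted in both directions relative to DMSO as negative control. It reflects DR5 cis-element reporter mRNA induction in transiently transfected HepG2 cells, measured 24 h after dosing through RT-PCR and fluorescent capillary electrophoresis.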

In assay [9] the target is Transcription factor E2F1 (Homo sapiens) (UniProt Q01094). As to the kind of experiment: ATG_E2F_CIS: Attagene CIS-FACTORIAL HepG2 Assay for human E2F Transcription Factor 1 (AID 2282935). The following applies: HepG2 Attagene cis-reporter, E2F reporter RNA transcripts; actives raise or lower the signal. In short, it runs like this:
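HepG2 cells transiently transfected with multiplexed cis-element reporter units, dosed for 24 h. Reporter mRNA measured by RT-PCR, 6-FAM primer-extension labeling, HpaI digestion and capillary electrophoresis; bidirectional fit versus DMSO baseline.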

The nature of assay [10]: ATG_M_61_CIS: Attagene CIS-FACTORIAL HepG2 Assay for M61 Transcription Factor (Internal Marker) (AID 2282937). The conditions noted are these: HepG2 Attagene CIS-FACTORIAL M61 internal marker reporter; actives raise or lower the signal. A digest of the protocol:
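Fluorescence from labelled cDNA fragments, separated by capillary electrophoresis, quantifies reporter induction. HepG2 cells bearing transiently transfected cis-promoter MRTUs were incubated with test chemical for 24 h; DMSO defined baseline for gain/loss fitting.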

The nature of assay [11]: ATG_EGR_CIS: Attagene CIS-FACTORIAL HepG2 Assay for human Early Growth Response 1 (EGR1) (AID 2282938). The following applies: HepG2 Attagene CIS-FACTORIAL EGR reporter mRNA; actives raise or lower the signal. In short, it runs like this:
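Cell-based multiplex transcription assay: HepG2 carrying transfected cis-element reporter units, 24 h chemical treatment. Fluorescence from capillary electrophoresis of RT-PCR products gives mRNA levels; fitting is bidirectional relative to DMSO.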

A short description of assay [12]: ATG_M_19_CIS: Attagene CIS-FACTORIAL HepG2 Assay for M19 Transcription Factor (Internal Marker) (AID 2282939). The conditions noted are these: HepG2 Attagene CIS-FACTORIAL M19 internal marker reporter; actives raise or lower the signal. A digest of the protocol: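 In this multiplexed cell assay, transiently transfected HepG2 reporter units report endogenous transcription-factor activity; after 24 hours of treatment, labelled reporter cDNA fragments are quantified by capillary electrophoresis and fitted bidirectionally against DMSO.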

Assay [13] is described as follows: ATG_Ets_CIS: Attagene CIS-FACTORIAL HepG2 Assay for human Erythroblast Transformation Specific (ETS) (AID 2282941). The conditions noted are these: HepG2 ETS cis-reporter transcription, actives raise or lower the signal. In short, it runs like this: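 Human HepG2 hepatoma cells were transiently transfected with promoter-driven reporter constructs and treated for 24 hours. Reporter transcripts were quantified by RT-PCR with fluorescent primer extension; bidirectional curve fitting used DMSO as reference.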

For assay [14], the target named is Hepatocyte nuclear factor 3-beta (Homo sapiens) (UniProt Q9Y261). As to the kind of experiment: ATG_FoxA2_CIS: Attagene CIS-FACTORIAL HepG2 Assay for human Forkhead box A2 (FOXA2) (AID 2282942). The following applies: HepG2 cis-reporter transcription factor activity, 24 h; actives raise or lower the signal. A digest of the protocol:
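In transiently transfected human HepG2 cells, promoter-driven reporter mRNA levels after 24 h chemical exposure are determined via RT-PCR with capillary electrophoresis. DMSO serves as baseline for bidirectional fitting.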

Assay [15] can be described thus: ATG_FoxO_CIS: Attagene CIS-FACTORIAL HepG2 Assay for human Forkhead box O (FoxO) (AID 2282943). The conditions noted are these: HepG2 Attagene cis-reporter, FoxO element, mRNA; actives raise or lower the signal. In short, it runs like this: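 Values reflect reporter mRNA induction or loss in HepG2 cells 24 h post-dosing, fitted bidirectionally with DMSO as negative control and baseline. Detection used RT-PCR and fluorescence capillary electrophoresis.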

Assay [16] is described as follows: ATG_GATA_CIS: Attagene CIS-FACTORIAL HepG2 Assay for human GATA Binding Protein (AID 2282944). The following applies: HepG2 GATA cis-element reporter, Attagene multiplex mRNA; actives raise or lower the signal. In short, it runs like this: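 Measures endogenous transcription factor-driven reporter mRNA in HepG2 cells transiently carrying cis-regulated constructs. 24 h dosing; RNA via oligo(dT) reverse transcription, PCR, HpaI digestion, capillary electrophoresis; fitted relative to DMSO.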

A short description of assay [17]: ATG_GLI_CIS: Attagene CIS-FACTORIAL HepG2 Assay for human Zinc Finger Protein GLI1 (AID 2282945). The conditions noted are these: HepG2, Attagene cis-factorial reporter mRNA, GLI element; actives raise or lower the signal. In short, it runs like this: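 HepG2 cells transiently transfected with cis-promoter multiplexed reporter units report endogenous transcription factor activity. After 24 h chemical exposure, reporter mRNA was quantified by RT-PCR, 6-FAM labelling, HpaI digestion and capillary electrophoresis, with bidirectional fitting against DMSO.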

Assay [18] concerns the target Bile acid receptor (Homo sapiens) (UniProt Q96RI1). Nature of the assay: ATG_IR1_CIS: Attagene CIS-FACTORIAL HepG2 Assay for human Nuclear Receptor Subfamily 1 Group H Member 4 (NR1H4), IR1 submotif (AID 2282946). The conditions noted are these: IR1 reporter transcription, actives raise or lower the signal. In short, it runs like this: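 Transient MRTU transfection, HepG2; 24 h dosing; RNA → RT-PCR → 6-FAM primer extension → HpaI digest → capillary electrophoresis fluorescence. Gain/loss of signal fitted relative to DMSO.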

In assay [19] the target is Aryl hydrocarbon receptor (Homo sapiens) (UniProt P35869). Nature of the assay: ATG_Ahr_CIS: Attagene CIS-FACTORIAL HepG2 Assay for human Aryl Hydrocarbon Receptor (Ahr) (AID 2282930). The conditions noted are these: HepG2 AhR cis-factorial reporter transcription; actives raise or lower the signal. A digest of the protocol:
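Values derive from bidirectional fitting against DMSO negative control. Underlying signal: cis-element reporter mRNA in transiently transfected HepG2, harvested 24 h post-dose and measured by RT-PCR plus capillary electrophoresis.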

The nature of assay [20]: ATG_E_Box_CIS: Attagene CIS-FACTORIAL HepG2 Assay for human Enhancer Box (E-box) (AID 2282936). The following applies: HepG2 E-box cis-reporter transcription, actives raise or lower the signal. A digest of the protocol: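 HepG2 cells transiently transfected with multiplexed cis-element reporter units sensing endogenous transcription factor activity; 24 h compound exposure. Reporter mRNA measured by RT-PCR, 6-FAM primer extension, HpaI digestion and capillary electrophoresis; bidirectional fit versus DMSO.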

Bile acid receptor (Homo sapiens), sequence (Q96RI1 whole entry, looked up): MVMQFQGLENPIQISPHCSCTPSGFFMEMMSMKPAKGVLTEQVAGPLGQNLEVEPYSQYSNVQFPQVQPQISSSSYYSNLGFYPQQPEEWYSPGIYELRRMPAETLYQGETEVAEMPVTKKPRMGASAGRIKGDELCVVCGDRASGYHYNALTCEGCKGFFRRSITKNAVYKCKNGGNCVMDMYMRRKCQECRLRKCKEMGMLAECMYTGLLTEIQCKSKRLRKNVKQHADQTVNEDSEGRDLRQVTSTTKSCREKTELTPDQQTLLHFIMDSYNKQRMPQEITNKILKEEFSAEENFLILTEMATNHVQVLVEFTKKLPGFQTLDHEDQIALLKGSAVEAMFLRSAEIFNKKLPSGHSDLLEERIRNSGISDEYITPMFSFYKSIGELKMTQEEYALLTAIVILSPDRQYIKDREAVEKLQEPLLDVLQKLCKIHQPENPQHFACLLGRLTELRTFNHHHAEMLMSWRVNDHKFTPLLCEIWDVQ
Hepatocyte nuclear factor 3-beta (Homo sapiens), sequence (Q9Y261 whole entry, looked up): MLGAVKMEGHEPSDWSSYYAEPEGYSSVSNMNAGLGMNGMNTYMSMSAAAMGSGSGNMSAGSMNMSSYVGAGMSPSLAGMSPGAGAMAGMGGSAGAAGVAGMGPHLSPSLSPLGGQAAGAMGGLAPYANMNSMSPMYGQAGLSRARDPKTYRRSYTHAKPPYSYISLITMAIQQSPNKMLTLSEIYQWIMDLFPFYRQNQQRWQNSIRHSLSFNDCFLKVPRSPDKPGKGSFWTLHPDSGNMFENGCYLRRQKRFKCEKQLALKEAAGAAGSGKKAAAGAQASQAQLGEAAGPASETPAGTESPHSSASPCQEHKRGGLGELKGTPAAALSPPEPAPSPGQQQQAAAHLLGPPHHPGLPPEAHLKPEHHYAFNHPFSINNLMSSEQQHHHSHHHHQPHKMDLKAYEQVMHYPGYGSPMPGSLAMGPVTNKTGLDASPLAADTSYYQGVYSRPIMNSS
Retinoic acid receptor alpha (Homo sapiens), sequence (P10276 whole entry, looked up): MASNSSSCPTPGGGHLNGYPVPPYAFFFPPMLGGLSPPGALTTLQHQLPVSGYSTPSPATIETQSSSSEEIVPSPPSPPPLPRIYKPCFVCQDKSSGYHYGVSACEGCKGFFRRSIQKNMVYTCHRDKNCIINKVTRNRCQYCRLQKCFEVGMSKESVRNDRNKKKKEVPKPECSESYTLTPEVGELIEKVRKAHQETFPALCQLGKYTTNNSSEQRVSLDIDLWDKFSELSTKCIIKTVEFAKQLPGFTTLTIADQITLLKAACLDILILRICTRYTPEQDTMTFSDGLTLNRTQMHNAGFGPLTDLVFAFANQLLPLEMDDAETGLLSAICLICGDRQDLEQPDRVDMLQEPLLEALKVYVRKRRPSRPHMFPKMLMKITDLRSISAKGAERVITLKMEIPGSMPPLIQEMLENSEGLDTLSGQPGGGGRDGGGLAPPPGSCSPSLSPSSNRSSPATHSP
Aryl hydrocarbon receptor (Homo sapiens), sequence (P35869 whole entry, looked up): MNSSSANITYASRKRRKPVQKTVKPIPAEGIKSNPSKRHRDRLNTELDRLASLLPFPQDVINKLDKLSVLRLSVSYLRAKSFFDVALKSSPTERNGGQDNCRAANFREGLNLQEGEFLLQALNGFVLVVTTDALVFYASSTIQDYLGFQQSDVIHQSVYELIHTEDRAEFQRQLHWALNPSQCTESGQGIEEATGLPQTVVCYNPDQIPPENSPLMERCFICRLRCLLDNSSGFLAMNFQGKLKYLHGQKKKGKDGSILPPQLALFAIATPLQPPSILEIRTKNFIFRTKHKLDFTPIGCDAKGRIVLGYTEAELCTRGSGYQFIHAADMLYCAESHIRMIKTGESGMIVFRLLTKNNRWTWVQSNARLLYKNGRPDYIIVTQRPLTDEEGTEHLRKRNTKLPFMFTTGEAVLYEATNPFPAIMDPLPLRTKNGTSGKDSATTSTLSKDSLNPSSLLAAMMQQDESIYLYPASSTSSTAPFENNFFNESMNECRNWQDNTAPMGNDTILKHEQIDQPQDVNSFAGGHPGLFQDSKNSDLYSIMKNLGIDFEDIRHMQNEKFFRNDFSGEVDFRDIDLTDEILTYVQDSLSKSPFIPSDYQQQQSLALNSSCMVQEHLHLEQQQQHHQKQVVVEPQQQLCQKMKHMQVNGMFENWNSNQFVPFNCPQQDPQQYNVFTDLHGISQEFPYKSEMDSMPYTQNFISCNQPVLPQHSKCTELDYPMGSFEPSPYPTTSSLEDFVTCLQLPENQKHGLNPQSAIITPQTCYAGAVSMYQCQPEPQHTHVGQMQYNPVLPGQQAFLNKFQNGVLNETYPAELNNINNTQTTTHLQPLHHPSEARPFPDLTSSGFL
Transcription factor E2F1 (Homo sapiens), sequence (Q01094 whole entry, looked up): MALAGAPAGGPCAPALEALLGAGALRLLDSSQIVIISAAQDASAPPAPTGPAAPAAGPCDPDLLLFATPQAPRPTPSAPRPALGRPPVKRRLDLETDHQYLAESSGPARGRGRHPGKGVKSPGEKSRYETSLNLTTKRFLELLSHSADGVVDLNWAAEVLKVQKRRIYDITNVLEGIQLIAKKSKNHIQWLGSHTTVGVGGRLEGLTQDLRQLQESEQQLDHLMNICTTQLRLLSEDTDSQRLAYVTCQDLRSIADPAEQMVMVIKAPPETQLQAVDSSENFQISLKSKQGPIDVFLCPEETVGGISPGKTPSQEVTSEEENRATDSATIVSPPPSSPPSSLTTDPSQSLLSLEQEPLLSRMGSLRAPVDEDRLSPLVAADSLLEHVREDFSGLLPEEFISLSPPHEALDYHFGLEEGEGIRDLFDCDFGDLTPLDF

In the case of `CC(C)N(C(=O)SCC(Cl)=C(Cl)Cl)C(C)C`, the concentration at half-maximal activity (AC50) (commonly the concentration giving half of the maximal activity seen) is 15.6 µM (active) in assay [1], 10.8 µM (active) in [2], 29.1 µM (active) in assay [8] and 19.9 µM (active) in [18]. Also, the call in [3], in assay [4], in assay [5], in assay [6], in assay [7] and in [9] was inactive. The result in assay [10], in [11], in [12], in [13], in [14] and in assay [15] was inactive. Further, the result in assay [16] and in [17] was inactive.

Take `O=c1ccc(=O)[nH][nH]1`: the outcome in [1], in assay [2], in [3], in assay [4], in [19] and in assay [5] was inactive. Moreover, the compound was classed as inactive in assay [6], in assay [7], in [9], in assay [10], in [11] and in [12]. For the same compound, the call in assay [13], in assay [14], in assay [15], in assay [17] and in assay [18] was inactive.

Consider `CNC(=O)ON=C(C)SC`, for which the compound was classed as inactive in assay [1], in [2], in [3], in assay [4], in assay [19] and in assay [5]. Besides, the call in assay [6], in [7], in [9], in [20], in [10] and in assay [11] was inactive. For the same compound, the compound was classed as inactive in [12], in [13], in [14], in [15], in assay [16] and in assay [17].

As to `CC1=NNC(=O)N(/N=C/c2cccnc2)C1`, the call in assay [1], in assay [2], in assay [3], in assay [4], in assay [19] and in assay [5] was inactive. Also, the compound was called inactive in assay [6], in assay [7], in [8], in assay [9], in assay [10] and in [11]. Also, the compound was called inactive in assay [12], in [13], in [14], in assay [15] and in assay [17].

With `CCOP(=S)(OCC)OC(Cl)C(Cl)(Cl)Cl` (stereo not drawn), the AC50 in assay [1] is 25.3 µM (active); in [2], 30.3 µM (active); in assay [3] it was 71.1 µM (active). Further, the result in assay [4], in assay [19], in assay [5], in assay [6], in assay [7] and in assay [8] was inactive. The compound was called inactive in [9], in [10], in [11], in assay [12], in [13] and in [14]. The result in assay [15] and in [17] was inactive.

As to `CCNc1nc(Cl)nc(NC(C)(C)C#N)n1`, the call in assay [1], in [2], in assay [3], in [4], in assay [19] and in assay [5] was inactive. Moreover, the call in assay [6], in [7], in [9], in assay [10], in assay [11] and in [12] was inactive. Moreover, the result in [13], in [14], in assay [15], in [16] and in assay [17] was inactive.

With `CCOP(=O)(NC(C)C)Oc1ccc(SC)c(C)c1` (stereo not drawn), the outcome in assay [1], in [2], in assay [3], in assay [4], in assay [19] and in assay [5] was inactive. The result in [6], in [7], in assay [9], in [10], in assay [11] and in [12] was inactive. Further, the outcome in [13], in assay [14], in assay [15], in [16], in assay [17] and in assay [18] was inactive. The AC50 in assay [8] is 14.2 µM (active).
